Results published in PubChem BioAssay (Tox21).
Records with an inconclusive call do not appear. Calls of active or inactive are those of the source. Calls come from the whole dose curve.

Assay: qHTS assay to identify small molecule agonists of the AP-1 signaling pathway - cell viability counter screen (AID 1159525); note: nearly all actives have a fitted effect of over 55% in size
Conditions: ME-180 (cervical carcinoma) AP-1-bla cells viability, ATP luminescence, 5 h; series mostly up to 76.8 µM
Excerpt: National Center for Advancing Translational Sciences [NCATS]
NIH Chemical Genomics Center [NCGC]
U.S. Environmental Protection Agency [EPA]
National Institutes of Environmental Health Sciences [NIEHS]
National Toxicology Program [NTP]
U.S. Food and Drug Administration [FDA]
Activator protein-1 (AP-1), a transcription factor, plays an important role in tumor genesis by regulating genes involved in cell proliferation, differentiation, apoptosis, and angiogenesis. AP-1 activity is induced by a complex network of signaling pathways that involves extracellular signals, such as growth factors. The AP-1 protein complex formed from c-Fos and c-Jun binding to the AP-1 response element results in transcriptional activation of genes containing such elements within their promoter.
Low molecular weight molecules have been discovered and developed to modulate various components of these signaling pathways, for example, MAP kinase inhibitors. However, many points of pathway modulation remain untested due to the lack of chemical probes making this signaling locus of general interest.
Using a beta-lactamase reporter-gene under control of the AP-1 response element, a cell-based assay [CellSensor(TM) AP-1-bla ME-180 developed by Invitrogen Corp.] was used to measure EGF-induced signaling. The Tox21 10K library compounds were measured for their ability to positively modulate the action of EC50 EGF on reporter gene activity. Compounds were screened in a 15-pt titration series in 1536-well format. The cytotoxicity of the Tox21 compound library against this cell line was tested in parallel by measuring the intra cellular ATP content in the same wells.
Tox21 Assay Protocol Summary:
2500 cells/5uL in Opti-MEM medium containing 0.5% dialyzed FBS, 0.1 mM NEAA, 1 mM sodium pyruvate and 10 mM HEPES was dispensed into 1536-well black wall/clear bottom plates using a Multidrop dispenser and cells were cultured at 37 degrees Celsius overnight. Next day 23 nL of compounds dissolved in DMSO, positive controls or DMSO were delivered to each well using a pin tool. The plates were incubated at 37 degrees Celsius for 5 hours. 1 uL of LiveBLAzerTM B/G FRET substrate (Solution A+B+C+D) was added to each well using a Flying Reagent Dispenser. After incubated at room temperature for 2.5 hours the plates were measured on an EnVision plate reader at Excitation 405nm, Emission1=460nm and Emission 2=530nm. The %Activity was determined from the ratio of 460nm/530nm.
After the plates were read for Beta-Lactamase assay on Envision; 3 ul Cell Titer Glo (Promega) was added to measure the cytotoxicity and the plates were then incubated at RT in dark for 30 min. The luminescence was read on ViewLux (Perkin Elmer, Shelton, CT) using 6 sec exposure. ViewLux data was expressed as relative luminescence units.
For primary data analysis, raw plate reads for each titration point were first normalized relative to […] EGF control (100%) and DMSO only wells (basal, 0%).
For primary data analysis for viability assay, raw plate reads for each titration point were first normalized Tetra n-octyl ammonium bromide control (-100%) and DMSO (control, 100%).

SMILES | outcome
CC(C)CC(=O)O | inactive
CCCCCCOc1ccccc1C(N)=O | inactive
CCN(C)C(=O)Oc1cccc([C@H](C)N(C)C)c1 | inactive
O=S(=O)(O)c1ccc2cc(O)c(S(=O)(=O)O)cc2c1 | inactive
CCc1ccc(C=O)cc1 | inactive
Cc1ccc(S(=O)(=O)O)c(C)c1 | inactive
CCCCCCCCC(=O)Cl | inactive
CC(C)CCCCOC(=O)c1ccccc1C(=O)OCCCCC(C)C | inactive
CCOC(=O)c1ncn2c1CN(C)C(=O)c1cc(F)ccc1-2 | inactive
N#Cc1ccc(C(=O)O)cc1 | inactive
O=Cc1ccc(Cl)c(Cl)c1 | inactive
Cc1cc2cc3c(C)cc(=O)oc3c(C)c2o1 | inactive
O=C1c2ccccc2C(=O)c2cc(S(=O)(=O)O)ccc21 | inactive
COc1ccc2nc(SCc3ncc(C)c(OC)c3C)[nH]c2c1 | inactive
C=CC(OCC)OCC | inactive
Nc1ccc(S(=O)(=O)Nc2ccc(Cl)nn2)cc1 | inactive
CCn1ccc(NS(=O)(=O)c2ccc(N)cc2)nc1=O | inactive
BrCc1cccc(Oc2ccccc2)c1 | inactive
NCCN1CCOCC1 | inactive
C=C(C)C(=O)OCc1ccccc1 | inactive

SMILES | outcome
O=C1CC(c2ccc(Cl)cc2)CC(=O)N1 | inactive
C[C@@H]1O[C@@H](O[C@@H]2[C@@H](O)[C@H](OCCc3ccc(O)c(O)c3)O[C@H](CO[C@@H]3O[C@H](CO)[C@@H](O)[C@H](O)[C@H]3O)[C@H]2OC(=O)/C=C/c2ccc(O)c(O)c2)[C@H](O)[C@H](O)[C@H]1O | inactive
COc1cc(N)ccc1C | inactive
Cc1cccc2nccnc12 | inactive
CC(C)C[C@H](NC(=O)CNC(=O)[C@H](Cc1ccc(O)cc1)NC(=O)[C@H](CO)NC(=O)[C@H](Cc1c[nH]c2ccccc12)NC(=O)[C@H](Cc1cnc[nH]1)NC(=O)[C@@H]1CCC(=O)N1)C(=O)N[C@@H](CCCN=C(N)N)C(=O)N1CCC[C@H]1C(=O)NCC(N)=O (stereo in doubt) | inactive
C[C@H](CCC(=O)O)[C@H]1CC[C@H]2[C@@H]3C(=O)C[C@@H]4CC(=O)CC[C@]4(C)[C@H]3CC(=O)[C@]12C | inactive
CN(C)CCOCCO | inactive
C#CC(C)N(C)C(=O)Nc1ccc(Cl)cc1 (stereo not given) | inactive
CC(=O)Nc1cccc(C)c1 | inactive
CC(C)C(=O)OCCc1ccccc1 | inactive
CCCCNC1CC(C)(C)NC(C)(C)C1 | inactive
COc1nccnc1NS(=O)(=O)c1ccc(N)cc1 | inactive
NS(=O)(=O)c1cc2c(cc1Cl)CN(C1CCCCC1)C2=O | inactive
OCCN(CCO)c1cccc(Cl)c1 | inactive
Cc1ccccc1C(=O)Nc1ccc(C(=O)N2CCCC(N(C)C)c3ccccc32)cc1 (stereo not given) | inactive
CC(=O)c1sc(C)nc1C | inactive
COc1cc(NS(=O)(=O)c2ccc(N)cc2)nc(OC)n1 | inactive
O=C1CCCC(=O)O1 | inactive
CCCCOC(=O)c1ccccc1 | inactive
On1nnc2ccccc21 | inactive
